Results as given in the supplement of paper PMC11732987, “Enantioselective OTUD7B fragment discovery through chemoproteomics screening and high-throughput optimisation” (Communications Chemistry, 2025).

Key:
Experiment in all cases: log2 ratio of Biotin-Ahx-Ub-VS probe labelling (fragment/DMSO); higher = less target engagement (more negative = stronger competition), active = hit call of the paper (q ≤ 0.05, log2 ratio ≤ -1)
Settings in all cases: compound concentration: 200 uM; treatment time: 3 h
USP42 = biological target: T1, USP42 (UniProt Q9H9J4)
T1 sequence (whole entry): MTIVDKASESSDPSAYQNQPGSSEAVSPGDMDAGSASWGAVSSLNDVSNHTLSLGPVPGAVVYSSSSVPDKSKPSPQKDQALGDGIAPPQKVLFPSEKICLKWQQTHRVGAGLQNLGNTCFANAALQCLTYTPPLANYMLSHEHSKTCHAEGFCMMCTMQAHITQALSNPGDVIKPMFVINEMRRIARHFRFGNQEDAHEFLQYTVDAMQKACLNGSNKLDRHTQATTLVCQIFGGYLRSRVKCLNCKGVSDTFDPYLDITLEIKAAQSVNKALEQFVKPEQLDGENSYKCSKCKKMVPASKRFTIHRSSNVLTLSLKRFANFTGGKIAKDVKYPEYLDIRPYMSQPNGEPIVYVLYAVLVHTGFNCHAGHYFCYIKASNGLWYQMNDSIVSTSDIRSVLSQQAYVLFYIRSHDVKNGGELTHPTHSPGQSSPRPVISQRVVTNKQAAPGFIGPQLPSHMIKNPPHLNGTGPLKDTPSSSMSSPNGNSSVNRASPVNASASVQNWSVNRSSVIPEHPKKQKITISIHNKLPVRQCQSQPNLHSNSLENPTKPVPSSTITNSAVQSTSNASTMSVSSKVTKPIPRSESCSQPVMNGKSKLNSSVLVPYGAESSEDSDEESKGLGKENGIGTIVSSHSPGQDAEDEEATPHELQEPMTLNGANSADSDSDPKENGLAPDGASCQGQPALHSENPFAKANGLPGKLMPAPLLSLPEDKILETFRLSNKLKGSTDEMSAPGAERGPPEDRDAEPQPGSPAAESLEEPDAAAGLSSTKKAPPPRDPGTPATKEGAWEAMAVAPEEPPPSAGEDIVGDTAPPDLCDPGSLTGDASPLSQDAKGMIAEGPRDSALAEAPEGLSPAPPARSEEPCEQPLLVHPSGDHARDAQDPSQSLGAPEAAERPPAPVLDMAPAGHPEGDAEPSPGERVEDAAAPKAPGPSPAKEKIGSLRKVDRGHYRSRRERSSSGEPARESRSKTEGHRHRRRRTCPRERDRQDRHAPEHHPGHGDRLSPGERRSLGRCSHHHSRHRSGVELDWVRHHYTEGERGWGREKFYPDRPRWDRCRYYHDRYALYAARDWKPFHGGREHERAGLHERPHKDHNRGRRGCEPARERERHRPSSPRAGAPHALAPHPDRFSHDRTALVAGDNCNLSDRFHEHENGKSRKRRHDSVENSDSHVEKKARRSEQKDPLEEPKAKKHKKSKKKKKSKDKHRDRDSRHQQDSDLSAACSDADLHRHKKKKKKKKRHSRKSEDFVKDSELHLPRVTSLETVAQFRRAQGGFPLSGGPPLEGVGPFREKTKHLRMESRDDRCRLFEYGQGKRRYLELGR
How it was run: (§1)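 Labelled DUBs were enriched with NeutrAvidin, digested with LysC and trypsin, and run by diaPASEF LC-MS/MS. The labelling used Biotin-Ahx-Ub-VS at 0.5 µM final for 1 h on HEK293T lysate (495 µg per sample) previously treated in triplicate with fragment at 200 µM or vehicle for 3 h. Values are average log2 fragment/vehicle ratios by unpaired t-test on global-median-normalised Spectronaut quantities of proteins with ≥2 unique peptides.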

USP46 = USP46 (UniProt P62068)
Chain of USP46 (P62068 whole entry): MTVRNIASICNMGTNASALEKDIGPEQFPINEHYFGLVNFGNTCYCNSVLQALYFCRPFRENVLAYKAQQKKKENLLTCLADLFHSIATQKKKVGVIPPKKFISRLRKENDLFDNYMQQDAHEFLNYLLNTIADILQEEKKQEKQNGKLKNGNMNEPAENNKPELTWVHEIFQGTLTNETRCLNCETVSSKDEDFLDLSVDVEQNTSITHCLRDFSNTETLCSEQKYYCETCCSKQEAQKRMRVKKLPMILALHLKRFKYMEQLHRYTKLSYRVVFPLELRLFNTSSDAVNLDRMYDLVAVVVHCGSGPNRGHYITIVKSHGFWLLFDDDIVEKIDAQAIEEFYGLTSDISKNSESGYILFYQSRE
How it was run: as §1

USP47 = biological target: T2, USP47 (UniProt Q96K76)
T2 sequence (whole entry): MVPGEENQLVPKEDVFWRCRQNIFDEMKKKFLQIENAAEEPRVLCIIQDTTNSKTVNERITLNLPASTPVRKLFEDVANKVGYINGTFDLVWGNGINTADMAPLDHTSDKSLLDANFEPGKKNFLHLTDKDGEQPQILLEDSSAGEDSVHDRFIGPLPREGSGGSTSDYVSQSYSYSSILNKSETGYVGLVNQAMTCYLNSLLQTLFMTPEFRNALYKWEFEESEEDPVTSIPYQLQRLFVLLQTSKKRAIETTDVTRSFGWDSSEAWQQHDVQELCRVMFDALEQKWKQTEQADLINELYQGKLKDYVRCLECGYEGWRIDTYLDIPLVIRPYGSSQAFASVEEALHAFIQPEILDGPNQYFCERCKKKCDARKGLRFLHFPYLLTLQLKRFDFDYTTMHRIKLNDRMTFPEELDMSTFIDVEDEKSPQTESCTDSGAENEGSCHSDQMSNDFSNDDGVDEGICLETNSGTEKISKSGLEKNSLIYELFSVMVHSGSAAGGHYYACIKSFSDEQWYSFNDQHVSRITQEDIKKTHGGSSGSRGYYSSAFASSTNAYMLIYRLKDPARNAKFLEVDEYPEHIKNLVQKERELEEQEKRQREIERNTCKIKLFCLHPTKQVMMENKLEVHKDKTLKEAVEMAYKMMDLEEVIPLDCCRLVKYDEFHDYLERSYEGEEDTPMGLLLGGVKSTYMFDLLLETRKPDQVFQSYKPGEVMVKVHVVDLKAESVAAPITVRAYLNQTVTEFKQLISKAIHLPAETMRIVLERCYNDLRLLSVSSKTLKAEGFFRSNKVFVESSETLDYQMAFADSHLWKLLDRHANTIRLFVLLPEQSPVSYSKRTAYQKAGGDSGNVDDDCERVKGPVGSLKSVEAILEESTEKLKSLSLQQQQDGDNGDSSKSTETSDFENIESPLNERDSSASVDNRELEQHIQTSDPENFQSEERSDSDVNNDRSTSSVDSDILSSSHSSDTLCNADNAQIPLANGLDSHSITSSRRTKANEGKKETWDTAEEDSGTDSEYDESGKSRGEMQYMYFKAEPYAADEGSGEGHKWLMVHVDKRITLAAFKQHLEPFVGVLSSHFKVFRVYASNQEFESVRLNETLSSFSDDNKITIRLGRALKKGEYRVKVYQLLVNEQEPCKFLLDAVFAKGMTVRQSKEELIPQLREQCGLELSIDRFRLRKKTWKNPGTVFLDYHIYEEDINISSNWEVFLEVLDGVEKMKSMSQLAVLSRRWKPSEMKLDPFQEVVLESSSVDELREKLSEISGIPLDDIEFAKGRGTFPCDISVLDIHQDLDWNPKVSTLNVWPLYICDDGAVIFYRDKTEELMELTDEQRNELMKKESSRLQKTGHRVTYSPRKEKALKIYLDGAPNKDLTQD
How it was run: as §1

USP48 = biological target: T3, USP48 (UniProt Q86UV5)
T3 sequence (whole entry): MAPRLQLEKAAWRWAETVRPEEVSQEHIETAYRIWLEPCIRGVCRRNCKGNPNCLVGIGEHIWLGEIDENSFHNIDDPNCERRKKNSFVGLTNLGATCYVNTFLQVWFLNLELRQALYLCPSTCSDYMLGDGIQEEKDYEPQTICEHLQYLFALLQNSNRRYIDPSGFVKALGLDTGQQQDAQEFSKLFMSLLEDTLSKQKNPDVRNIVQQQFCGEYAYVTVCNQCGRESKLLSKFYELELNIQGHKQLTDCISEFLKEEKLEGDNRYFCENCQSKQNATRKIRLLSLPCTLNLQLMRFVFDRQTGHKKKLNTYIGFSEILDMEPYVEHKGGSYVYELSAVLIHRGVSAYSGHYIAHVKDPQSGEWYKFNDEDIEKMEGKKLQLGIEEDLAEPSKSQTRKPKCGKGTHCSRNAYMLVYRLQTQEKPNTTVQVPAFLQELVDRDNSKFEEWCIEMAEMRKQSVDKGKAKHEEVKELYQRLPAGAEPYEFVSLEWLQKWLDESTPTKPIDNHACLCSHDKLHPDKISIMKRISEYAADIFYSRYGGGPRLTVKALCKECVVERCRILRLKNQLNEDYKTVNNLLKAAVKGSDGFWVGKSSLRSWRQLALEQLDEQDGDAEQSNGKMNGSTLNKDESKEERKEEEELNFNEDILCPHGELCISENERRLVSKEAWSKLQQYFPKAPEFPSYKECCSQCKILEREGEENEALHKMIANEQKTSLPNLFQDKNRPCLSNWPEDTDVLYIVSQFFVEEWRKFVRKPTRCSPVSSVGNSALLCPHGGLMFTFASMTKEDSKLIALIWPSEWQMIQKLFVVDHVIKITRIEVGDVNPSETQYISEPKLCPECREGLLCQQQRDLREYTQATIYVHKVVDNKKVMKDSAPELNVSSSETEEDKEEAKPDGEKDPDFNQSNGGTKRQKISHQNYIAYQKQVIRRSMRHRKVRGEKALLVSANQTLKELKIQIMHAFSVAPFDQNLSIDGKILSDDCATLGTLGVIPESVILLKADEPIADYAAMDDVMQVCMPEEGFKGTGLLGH
How it was run: as §1

USP5 = biological target: T4, USP5 (UniProt P45974)
T4 sequence (whole entry): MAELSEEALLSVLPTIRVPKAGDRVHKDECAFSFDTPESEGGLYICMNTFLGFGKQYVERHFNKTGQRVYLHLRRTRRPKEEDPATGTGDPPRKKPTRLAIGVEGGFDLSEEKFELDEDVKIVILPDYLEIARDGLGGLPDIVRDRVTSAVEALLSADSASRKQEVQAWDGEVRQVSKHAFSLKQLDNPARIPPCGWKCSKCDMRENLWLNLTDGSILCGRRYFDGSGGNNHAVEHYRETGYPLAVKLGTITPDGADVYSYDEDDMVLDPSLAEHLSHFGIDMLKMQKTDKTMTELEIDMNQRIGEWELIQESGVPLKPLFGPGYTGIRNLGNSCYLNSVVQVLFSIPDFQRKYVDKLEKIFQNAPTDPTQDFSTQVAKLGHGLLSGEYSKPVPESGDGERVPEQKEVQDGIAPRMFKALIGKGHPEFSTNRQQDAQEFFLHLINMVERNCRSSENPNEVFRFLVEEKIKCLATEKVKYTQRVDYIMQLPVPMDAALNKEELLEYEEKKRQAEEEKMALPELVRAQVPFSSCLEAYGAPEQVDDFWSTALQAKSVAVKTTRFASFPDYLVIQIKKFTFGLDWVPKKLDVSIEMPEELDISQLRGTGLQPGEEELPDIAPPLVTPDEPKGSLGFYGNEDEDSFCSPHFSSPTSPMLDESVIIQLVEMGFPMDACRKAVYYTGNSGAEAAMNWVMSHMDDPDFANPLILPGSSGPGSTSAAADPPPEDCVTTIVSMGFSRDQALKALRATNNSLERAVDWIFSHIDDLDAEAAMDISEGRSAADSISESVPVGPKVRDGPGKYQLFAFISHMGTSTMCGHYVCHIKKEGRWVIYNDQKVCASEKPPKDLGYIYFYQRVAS
How it was run: as §1

USP54 = USP54 (UniProt Q70EL1)
Chain of USP54 (Q70EL1 whole entry): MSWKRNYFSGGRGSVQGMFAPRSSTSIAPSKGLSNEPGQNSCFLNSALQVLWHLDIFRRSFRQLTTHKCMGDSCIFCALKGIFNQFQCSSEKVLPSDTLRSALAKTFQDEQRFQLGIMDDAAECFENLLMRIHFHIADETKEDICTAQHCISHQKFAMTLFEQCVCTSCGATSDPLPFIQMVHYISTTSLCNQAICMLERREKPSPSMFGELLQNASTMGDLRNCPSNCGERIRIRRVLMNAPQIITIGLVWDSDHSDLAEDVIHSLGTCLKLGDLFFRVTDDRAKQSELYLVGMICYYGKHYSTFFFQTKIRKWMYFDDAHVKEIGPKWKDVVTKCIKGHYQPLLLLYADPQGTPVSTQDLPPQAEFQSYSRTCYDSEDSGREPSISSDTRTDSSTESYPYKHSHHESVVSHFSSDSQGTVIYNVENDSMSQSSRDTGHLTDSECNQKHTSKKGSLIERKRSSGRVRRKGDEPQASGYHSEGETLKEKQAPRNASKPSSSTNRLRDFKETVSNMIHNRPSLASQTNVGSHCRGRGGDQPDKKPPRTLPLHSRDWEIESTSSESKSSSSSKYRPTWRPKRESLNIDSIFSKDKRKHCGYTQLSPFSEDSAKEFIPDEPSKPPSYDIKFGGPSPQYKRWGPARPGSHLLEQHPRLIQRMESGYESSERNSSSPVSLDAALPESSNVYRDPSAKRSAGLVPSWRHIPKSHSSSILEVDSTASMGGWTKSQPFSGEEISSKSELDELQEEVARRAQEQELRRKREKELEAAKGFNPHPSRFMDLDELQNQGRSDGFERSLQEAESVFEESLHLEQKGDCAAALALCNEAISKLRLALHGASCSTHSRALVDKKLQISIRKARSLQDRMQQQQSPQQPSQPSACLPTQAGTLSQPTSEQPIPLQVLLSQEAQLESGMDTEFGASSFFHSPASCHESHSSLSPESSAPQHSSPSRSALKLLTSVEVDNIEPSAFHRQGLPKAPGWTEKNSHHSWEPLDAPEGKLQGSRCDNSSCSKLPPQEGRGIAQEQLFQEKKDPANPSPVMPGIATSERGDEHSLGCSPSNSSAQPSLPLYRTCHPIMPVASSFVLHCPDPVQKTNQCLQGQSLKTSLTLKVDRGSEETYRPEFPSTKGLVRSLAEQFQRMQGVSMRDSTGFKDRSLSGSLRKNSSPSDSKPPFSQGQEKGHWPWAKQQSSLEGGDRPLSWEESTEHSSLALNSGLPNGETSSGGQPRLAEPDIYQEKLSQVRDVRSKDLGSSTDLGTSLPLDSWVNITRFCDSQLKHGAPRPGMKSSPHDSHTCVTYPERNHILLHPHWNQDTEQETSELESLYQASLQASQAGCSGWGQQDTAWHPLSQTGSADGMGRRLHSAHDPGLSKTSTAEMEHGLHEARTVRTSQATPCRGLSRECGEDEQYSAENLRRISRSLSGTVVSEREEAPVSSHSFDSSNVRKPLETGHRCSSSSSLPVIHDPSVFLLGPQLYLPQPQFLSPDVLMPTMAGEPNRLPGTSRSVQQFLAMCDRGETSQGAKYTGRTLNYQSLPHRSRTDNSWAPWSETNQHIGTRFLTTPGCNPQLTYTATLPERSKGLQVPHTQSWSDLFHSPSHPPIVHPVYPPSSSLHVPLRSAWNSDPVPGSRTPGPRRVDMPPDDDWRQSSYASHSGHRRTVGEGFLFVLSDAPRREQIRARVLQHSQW
How it was run: as §1

USP7 = USP7 (UniProt Q93009)
Chain of USP7 (Q93009 whole entry, looked up): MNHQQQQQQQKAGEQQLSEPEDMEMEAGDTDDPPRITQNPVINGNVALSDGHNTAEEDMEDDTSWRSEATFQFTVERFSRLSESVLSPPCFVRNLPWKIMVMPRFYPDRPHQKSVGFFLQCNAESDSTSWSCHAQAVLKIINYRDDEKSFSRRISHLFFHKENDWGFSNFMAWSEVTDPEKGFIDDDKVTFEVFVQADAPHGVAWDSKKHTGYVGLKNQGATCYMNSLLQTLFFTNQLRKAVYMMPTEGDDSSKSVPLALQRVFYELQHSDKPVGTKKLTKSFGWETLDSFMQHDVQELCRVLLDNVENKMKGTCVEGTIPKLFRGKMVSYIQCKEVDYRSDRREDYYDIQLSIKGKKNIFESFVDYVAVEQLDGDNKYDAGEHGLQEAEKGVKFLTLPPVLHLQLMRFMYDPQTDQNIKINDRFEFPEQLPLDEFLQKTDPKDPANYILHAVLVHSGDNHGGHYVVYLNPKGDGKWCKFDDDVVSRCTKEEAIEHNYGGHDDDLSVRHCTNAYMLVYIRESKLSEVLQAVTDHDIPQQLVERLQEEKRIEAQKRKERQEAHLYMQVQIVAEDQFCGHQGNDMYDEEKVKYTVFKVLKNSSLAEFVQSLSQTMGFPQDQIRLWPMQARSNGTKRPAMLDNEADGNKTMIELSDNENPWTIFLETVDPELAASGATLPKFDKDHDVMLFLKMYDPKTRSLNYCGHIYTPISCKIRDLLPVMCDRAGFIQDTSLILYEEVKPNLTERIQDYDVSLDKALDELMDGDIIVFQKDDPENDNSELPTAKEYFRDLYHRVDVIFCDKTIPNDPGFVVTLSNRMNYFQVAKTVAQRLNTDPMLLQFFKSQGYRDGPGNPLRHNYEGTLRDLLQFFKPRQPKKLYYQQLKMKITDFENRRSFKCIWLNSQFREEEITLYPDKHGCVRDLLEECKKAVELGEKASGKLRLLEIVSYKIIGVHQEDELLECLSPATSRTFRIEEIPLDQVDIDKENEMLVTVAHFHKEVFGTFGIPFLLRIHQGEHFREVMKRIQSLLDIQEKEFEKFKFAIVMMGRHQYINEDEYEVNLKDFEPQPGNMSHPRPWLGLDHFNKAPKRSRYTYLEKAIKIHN
How it was run: as §1

USP8 = biological target: T5, USP8 (UniProt P40818)
T5 sequence (whole entry): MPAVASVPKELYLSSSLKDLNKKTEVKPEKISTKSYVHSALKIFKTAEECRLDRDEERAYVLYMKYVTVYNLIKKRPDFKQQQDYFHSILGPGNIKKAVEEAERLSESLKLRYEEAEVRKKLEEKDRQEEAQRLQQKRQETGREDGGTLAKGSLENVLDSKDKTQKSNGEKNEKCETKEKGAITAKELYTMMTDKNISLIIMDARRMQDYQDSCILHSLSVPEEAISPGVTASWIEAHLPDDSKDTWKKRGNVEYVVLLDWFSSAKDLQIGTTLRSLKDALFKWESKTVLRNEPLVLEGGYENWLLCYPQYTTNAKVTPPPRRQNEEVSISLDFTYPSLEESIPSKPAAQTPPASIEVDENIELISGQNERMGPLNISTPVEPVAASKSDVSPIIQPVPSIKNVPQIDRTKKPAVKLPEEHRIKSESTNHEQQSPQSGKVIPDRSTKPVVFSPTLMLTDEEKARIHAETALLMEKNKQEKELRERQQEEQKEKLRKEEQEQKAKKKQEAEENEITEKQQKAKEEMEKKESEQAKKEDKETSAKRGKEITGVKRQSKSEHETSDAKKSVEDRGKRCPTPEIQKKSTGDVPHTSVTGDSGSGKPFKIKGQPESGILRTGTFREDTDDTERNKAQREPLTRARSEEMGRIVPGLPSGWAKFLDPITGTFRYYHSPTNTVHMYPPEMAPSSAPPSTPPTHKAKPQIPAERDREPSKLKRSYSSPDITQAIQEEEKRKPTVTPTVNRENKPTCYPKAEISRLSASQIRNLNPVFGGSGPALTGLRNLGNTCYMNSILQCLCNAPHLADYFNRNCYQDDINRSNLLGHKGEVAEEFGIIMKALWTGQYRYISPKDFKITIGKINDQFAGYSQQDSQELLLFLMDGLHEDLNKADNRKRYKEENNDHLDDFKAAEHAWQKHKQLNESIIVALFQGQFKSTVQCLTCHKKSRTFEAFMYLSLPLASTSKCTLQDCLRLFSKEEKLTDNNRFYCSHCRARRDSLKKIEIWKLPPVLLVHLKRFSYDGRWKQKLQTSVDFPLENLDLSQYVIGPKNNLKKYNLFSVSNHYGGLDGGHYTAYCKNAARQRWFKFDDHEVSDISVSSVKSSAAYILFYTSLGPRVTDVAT
How it was run: as §1

USP9X = USP9X (UniProt Q93008)
How it was run: as §1

UniProt O00487 = biological target: UniProt O00487
Chain of UniProt O00487 (O00487 whole entry): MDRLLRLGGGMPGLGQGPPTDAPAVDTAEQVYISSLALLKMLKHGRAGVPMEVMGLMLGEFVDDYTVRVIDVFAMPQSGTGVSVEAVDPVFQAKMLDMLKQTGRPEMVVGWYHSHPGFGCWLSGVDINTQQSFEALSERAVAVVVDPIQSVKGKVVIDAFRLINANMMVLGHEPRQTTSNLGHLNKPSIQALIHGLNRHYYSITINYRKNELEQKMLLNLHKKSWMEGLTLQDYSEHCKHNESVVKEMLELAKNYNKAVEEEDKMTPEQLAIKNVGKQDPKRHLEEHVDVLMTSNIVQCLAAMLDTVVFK
How it was run: as §1

Measured: log2 ratio of Biotin-Ahx-Ub-VS probe labelling

O=C(CCl)NC1(c2ccc3c(c2)OCCO3)CCCC1
inactive: USP42 -0.0517 | USP46 -0.105 | USP47 -0.898 | USP48 -0.261 | USP5 0.179 | USP54 1.09 | USP7 -0.305 | USP8 -0.374 | USP9X -0.378 | UniProt O00487 -0.176
